The results in this text go back to PubChem BioAssay (Tox21).

Records with an inconclusive call do not appear. Entries that show only a call come without a potency. Calls of active or inactive are those of the source. Unless noted, the call rests on the fitted dose curve; in most records, active means well fitted curve in the direction sought with a large enough effect in the repeat runs; inconclusive means weak or mixed curves; inactive means no such curve, though single readings can be large; an effect the other way counts as inactive or inconclusive.

The nature of the first experiment: qHTS assay to identify small molecule antagonists of the estrogen related receptor (ERR) signaling pathway from Tox21 library (AID 1224848). Further: nearly all actives have a fitted effect of over 50% in size. Further: potency means the concentration at half of the fitted maximal effect. The conditions noted are these: ERR reporter cell line, luciferase antagonist mode, 18 h; series mostly up to 92.4 µM. Put shortly:
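Luminescent reporter read-out (ONE-Glo) from NTP's ERR cell line after 18 h treatment at 37 C with DMSO-dissolved Tox21 compounds; cells pre-plated 6 h beforehand at 2,000 per well.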
With `CCCCCCCCCI`, the Potency entry is “inactive”.

Consider `O=C=Nc1ccc(Cl)c(Cl)c1`, for which the Potency was 26.9 µM (active).

In the case of `O=C1C(=O)c2ccccc2C(O)=C1C1CCC(c2ccc(Cl)cc2)CC1` (configuration not stated), the Potency was 10.6 µM (active).

For the compound `c1ccc(C[n+]2cccc3ccccc32)cc1`, the Potency is 48.6 µM (active).

Consider `CC(C)C=O`, for which the Potency result is “inactive”.

As to `CCC1(CO)COCOC1`, the Potency result is “inactive”.

Turning to `C[C@H]1C[C@H](O)c2ccsc2S1(=O)=O`, the Potency entry is “inactive”.

For the compound `CC1(C)[C@H](C(=O)O)N2C(=O)C[C@H]2S1(=O)=O`, the Potency entry was “inactive”.

With `COC(=O)[C@H]1[C@H]2C[C@@H]3c4[nH]c5cc(OC)ccc5c4CCN3C[C@H]2C[C@@H](OC(=O)/C=C/c2ccc(O)c(OC)c2)[C@@H]1OC`, the Potency is 10.6 µM (active).

Consider `NCCNCCO`, for which the Potency result is “inactive”.

Regarding `N#CCc1ccc(Cl)cc1Cl`, the Potency entry is “inactive”.

Take `CCCCC(CC)CN` (configuration not stated): the Potency entry is “inactive”.

Consider `CC(CN(C)C)C(C)(O)Cc1ccc(Cl)cc1` (configuration not stated), for which the Potency entry is “inactive”.

For the compound `C[C@@]12CCC[C@H]1[C@@H]1CC[C@H]3C[C@@H](O)CC[C@]3(C)[C@H]1CC2`, the Potency result was “inactive”.

In the case of `Cc1ccccc1N=C(N)Nc1ccccc1C`, the Potency result is “inactive”.

On to `O=C(O)c1ccc(OCCCOc2ccc(C(=O)O)cc2)cc1`, for which the Potency entry was “inactive”.

With `NC(=O)c1ccncc1`, the Potency entry was “inactive”.

As for `C=C(C)C(=O)OCCOCCOC(=O)C(=C)C`, the Potency entry was “inactive”.

`COC(=O)C1=C(C)NC(C)=C(C(=O)O[C@@H]2CCCN(Cc3ccccc3)C2)[C@@H]1c1cccc([N+](=O)[O-])c1`: the Potency was 23.7 µM (active).

Regarding `CCCCCC[C@@H](O)C/C=C\CCCCCCCC(=O)OCC(O)CO` (some centres not stated), the Potency entry is “inactive”.

In the case of `CC[N+](CC)(CCNC(=O)C(=O)NCC[N+](CC)(CC)Cc1ccccc1Cl)Cc1ccccc1Cl`, the Potency entry was “inactive”.

In the case of `CCCCCC#CC(=O)OC`, the Potency result was “inactive”.

In the case of `CCCCCCCC/C=C\CCCCCCCCO`, the Potency result is “inactive”.

A further experiment can be described thus: qHTS assay to identify small molecule agonists of the estrogen related receptor (ERR) signaling pathway from Tox21 library (AID 1224849; calls by dose curve; further: nearly all actives have a fitted effect of over 15% in size). The conditions noted are these: ERR reporter cell line, ONE-Glo luciferase, 18 h; at 92.4 µM (top of the series) unless noted. In outline: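 Agonist signal is luciferase luminescence from an ERR reporter cell line treated 18 h at 37 C with DMSO-dissolved compounds, read 30 min after ONE-Glo addition at room temperature.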
In the case of `CCCCCCCCCI`, the activity change, positive = activation was 3.18% (inactive).

As to `O=C=Nc1ccc(Cl)c(Cl)c1`, the activity change, positive = activation was -41% (inactive).

With `O=C1C(=O)c2ccccc2C(O)=C1C1CCC(c2ccc(Cl)cc2)CC1` (configuration not stated), the activity change, positive = activation was 0.683% [at 42.5 µM] (inactive).

With `c1ccc(C[n+]2cccc3ccccc32)cc1`, the activity change, positive = activation is -48.3% (inactive).

As for `CC(C)C=O`, the activity change, positive = activation is 0.557% (inactive).

Consider `CCC1(CO)COCOC1`, for which the activity change, positive = activation is 7.78% (inactive).

For `C[C@H]1C[C@H](O)c2ccsc2S1(=O)=O`, the activity change, positive = activation was 5.62% [at 42.5 µM] (inactive).

Take `CC1(C)[C@H](C(=O)O)N2C(=O)C[C@H]2S1(=O)=O`: the activity change, positive = activation was 5.98% [at 42.5 µM] (inactive).

Consider `COC(=O)[C@H]1[C@H]2C[C@@H]3c4[nH]c5cc(OC)ccc5c4CCN3C[C@H]2C[C@@H](OC(=O)/C=C/c2ccc(O)c(OC)c2)[C@@H]1OC`, for which the activity change, positive = activation was -35.3% [at 42.5 µM] (inactive).

As to `NCCNCCO`, the activity change, positive = activation was 0.838% (inactive).

Consider `N#CCc1ccc(Cl)cc1Cl`, for which the activity change, positive = activation is 0.109% (inactive).

With `CCCCC(CC)CN` (configuration not stated), the activity change, positive = activation was 2.45% (inactive).

`CC(CN(C)C)C(C)(O)Cc1ccc(Cl)cc1` (configuration not stated): the activity change, positive = activation was 9.4% [at 42.5 µM] (inactive).

Take `C[C@@]12CCC[C@H]1[C@@H]1CC[C@H]3C[C@@H](O)CC[C@]3(C)[C@H]1CC2`: the activity change, positive = activation is -6.1% [at 42.5 µM] (inactive).

As to `Cc1ccccc1N=C(N)Nc1ccccc1C`, the activity change, positive = activation was -3.25% (inactive).

With `O=C(O)c1ccc(OCCCOc2ccc(C(=O)O)cc2)cc1`, the activity change, positive = activation is 7.07% [at 42.5 µM] (inactive).

Regarding `NC(=O)c1ccncc1`, the activity change, positive = activation was 6.51% (inactive).

For the compound `C=C(C)C(=O)OCCOCCOC(=O)C(=C)C`, the activity change, positive = activation is 6.4% (inactive).

As to `COC(=O)C1=C(C)NC(C)=C(C(=O)O[C@@H]2CCCN(Cc3ccccc3)C2)[C@@H]1c1cccc([N+](=O)[O-])c1`, the activity change, positive = activation is -34.6% [at 42.5 µM] (inactive).

With `CCCCCC[C@@H](O)C/C=C\CCCCCCCC(=O)OCC(O)CO` (some centres not stated), the activity change, positive = activation was -2.03% (inactive).

On to `Cc1c(C)c2c(c(C)c1OC(=O)CCC(=O)OCCO)CC[C@@](C)(CCC[C@H](C)CCC[C@H](C)CCCC(C)C)O2`, for which the activity change, positive = activation was -48.8% [at 42.5 µM] (inactive).

Regarding `CC[N+](CC)(CCNC(=O)C(=O)NCC[N+](CC)(CC)Cc1ccccc1Cl)Cc1ccccc1Cl`, the activity change, positive = activation was 8.73% [at 42.5 µM] (inactive).

For the compound `CCCCCCC(C)(C)C(=O)O`, the activity change, positive = activation was -23% (inactive).

As for `CCCCCCCC/C=C\CCCCCCCCO`, the activity change, positive = activation was 4.79% (inactive).

The nature of the next experiment: qHTS RealTime-Glo MT Cell Viability Assay in HepG2 cells - 24 hour (AID 1224867). Further: nearly all actives have a fitted effect of over 50% in size. The conditions noted are these: RealTime-Glo luminescence; series mostly up to 76.8 µM. Put shortly: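 Cells + NanoLuc/prosubstrate dispensed (600 cells/well) → 5 h at 37 C/5% CO2 → compounds in DMSO transferred → 40 h incubation at 37 C, luminescence read at 0, 8, 16, 24, 32, 40 h.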
A general note: Quantitative high-throughput screening tests each substance at several concentrations.
As to `O=C(O)C[C@H](NC(=O)OCc1ccccc1)C(=O)O`, the Potency result was “inactive”.

As to `O=C=Nc1ccc(Cl)c(Cl)c1`, the Potency entry is “inactive”.

Regarding `C[C@@H](O)[C@H]1C(=O)N2C(C(=O)O)=C([C@H]3CCCO3)S[C@H]12`, the Potency result is “inactive”.

Take `c1ccc(C[n+]2cccc3ccccc32)cc1`: the Potency entry was “inactive”.

With `CN(C)CCN1C(=O)c2ccccc2N(C)c2ccccc21`, the Potency result is “inactive”.

For `CCC1(CO)COCOC1`, the Potency result is “inactive”.

Regarding `Cc1cscn1`, the Potency entry is “inactive”.

In the case of `C[C@H]1C[C@H](O)c2ccsc2S1(=O)=O`, the Potency result is “inactive”.

For the compound `O=C(/C=C/c1ccccc1)OCCc1ccccc1`, the Potency result is “inactive”.

`CC1(C)[C@H](C(=O)O)N2C(=O)C[C@H]2S1(=O)=O`: the Potency entry was “inactive”.

Take `CC=C(Cl)Cl`: the Potency result was “inactive”.

Regarding `COC(=O)[C@H]1[C@H]2C[C@@H]3c4[nH]c5cc(OC)ccc5c4CCN3C[C@H]2C[C@@H](OC(=O)/C=C/c2ccc(O)c(OC)c2)[C@@H]1OC`, the Potency entry is “inactive”.

As to `NCCNCCO`, the Potency entry was “inactive”.

`N#CCc1ccc(Cl)cc1Cl`: the Potency entry was “inactive”.

`CCCCC(CC)CN` (configuration not stated): the Potency entry is “inactive”.

With `CC(CN(C)C)C(C)(O)Cc1ccc(Cl)cc1` (configuration not stated), the Potency result was “inactive”.

For `C[C@@]12CCC[C@H]1[C@@H]1CC[C@H]3C[C@@H](O)CC[C@]3(C)[C@H]1CC2`, the Potency result was “inactive”.

`C[C@]1(Cn2ccnn2)[C@H](C(=O)O)N2C(=O)C[C@H]2S1(=O)=O`: the Potency entry was “inactive”.

Turning to `Cc1ccccc1N=C(N)Nc1ccccc1C`, the Potency result is “inactive”.

Regarding `O=C(O)c1ccc(OCCCOc2ccc(C(=O)O)cc2)cc1`, the Potency entry is “inactive”.

For the compound `CC1(C)S[C@@H]2[C@H](NC(=O)C(c3ccccc3)S(=O)(=O)O)C(=O)N2[C@H]1C(=O)O` (some centres not stated), the Potency result was “inactive”.

On to `NC(=O)c1ccncc1`, for which the Potency result is “inactive”.

Regarding `CO[C@]1(NC(=O)CSC(F)F)C(=O)N2C(C(=O)O)=C(CSc3nnnn3CCO)CO[C@H]21`, the Potency result was “inactive”.

With `CCCCN(CCN(CCCC)C(=O)N1CCOCC1)C(=O)N1CCOCC1`, the Potency result was “inactive”.

On to `O=C1CCCCCCCCCCOCCCCO1`, for which the Potency result was “inactive”.

For `C=C(C)C(=O)OCCOCCOC(=O)C(=C)C`, the Potency entry was “inactive”.

Take `COC(=O)C1=C(C)NC(C)=C(C(=O)O[C@@H]2CCCN(Cc3ccccc3)C2)[C@@H]1c1cccc([N+](=O)[O-])c1`: the Potency result was “inactive”.

For the compound `CCCCCC[C@@H](O)C/C=C\CCCCCCCC(=O)OCC(O)CO` (some centres not stated), the Potency entry is “inactive”.

For `Cc1c(C)c2c(c(C)c1OC(=O)CCC(=O)OCCO)CC[C@@](C)(CCC[C@H](C)CCC[C@H](C)CCCC(C)C)O2`, the Potency result was “inactive”.

Turning to `O=C(Cn1ccnc1[N+](=O)[O-])NCCO`, the Potency result is “inactive”.

For the compound `Cc1ccccc1S`, the Potency entry was “inactive”.

As for `CC[N+](CC)(CCNC(=O)C(=O)NCC[N+](CC)(CC)Cc1ccccc1Cl)Cc1ccccc1Cl`, the Potency entry was “inactive”.

For the compound `C=C1CCC2CC1C2(C)C` (configuration not stated), the Potency entry was “inactive”.

With `Cc1ccc(C(C)(C)O)cc1`, the Potency result is “inactive”.

`CCCCCC#CC(=O)OC`: the Potency result is “inactive”.
